# Data: PubChem BioAssay
# Calls of active or inactive are those of the source.
# How the values were obtained:
# [1] = tested on: Human papillomavirus type 1a protein E7 (residues 44-93); experiment: HPV1a E7 fragment binders on microarrays, primary screen, biochemical, small-molecule microarray, residues 44-93, 635 nm fluorescence (AID 1108); conditions: small-molecule microarray binding, fluorescence 635 nm; higher = more signal;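 note: E7 fragment applied at 1 µg/mL in TBST for 1 h at 4 C; score combines spot fluorescence with its signal to noise ratio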
# [2] = modulators of HCV replicon luciferase signal, primary screen, HCV replication inhibitor project, Huh7 cells, luciferase reporter (AID 1109); conditions: 48 h, higher = more signal;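 note: huh7 hepatoma cells harbouring a luciferase neomycin HCV replicon reporter; luciferase luminescence as measure of HCV replicon replication; test concentration not given here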
# [3] = target: Left-right determination factor 2 (Homo sapiens) (UniProt O00292); experiment: LEFTY2 binders on small-molecule microarrays, primary screen, biochemical, small-molecule microarray, 635 nm fluorescence scan (AID 1110); conditions: LEFTY2 binding, higher = more signal
# [4] = target: Calmodulin-1 (Homo sapiens) (UniProt P0DP23); experiment: CALM1 binders on microarrays, EGTA buffer, profiling panel, biochemical, small-molecule microarray, Cy5-labelled CALM1 (AID 1111); conditions: Cy5-CALM1 binding fluorescence, higher = more signal;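 note: labelled calmodulin applied in Tris saline Tween buffer holding calcium plus EGTA and DTT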
# [5] = target: Calmodulin-1 (Homo sapiens) (UniProt P0DP23); experiment: calcium-bound CALM1 binders on microarrays, profiling panel, artefact control for SMM control-protein annotation, biochemical, small-molecule microarray, Cy5-labelled CALM1, plus calcium (AID 1112); conditions: Cy5-CALM1 binding fluorescence, higher = more signal;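 note: score merges spot fluorescence with signal to noise from triplicate slides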
# [6] = small-molecule microarray binders of probe aWnt5a, primary screen, biochemical, biotinylated probe, 635/667 nm fluorescence (AID 1113); conditions: higher = more signal;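 note: score merges 667 nm fluorescence intensity with signal-to-noise per printed feature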
# [7] = small-molecule microarray binders of probe aShh, primary screen, biochemical, biotinylated probe, 635/667 nm fluorescence (AID 1114); conditions: higher = more signal;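 note: probe is biotin-labelled aShh protein from a stem cell growth factor screen; measures binding of labelled protein to compounds printed on the slide; score merges feature fluorescence at 667 nm with signal-to-noise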
# [8] = small-molecule microarray binders of probe aNog, primary screen, biochemical, biotinylated probe, 635/667 nm fluorescence (AID 1115); conditions: higher = more signal;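 note: probe is biotinylated aNog protein used at 0.15 µg/mL for 1 h at 4 C; z-score combines 667 nm fluorescence of each spot with its signal to noise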
# [9] = target: Torsin-1A-interacting protein 1 (Homo sapiens) (UniProt Q5JTV8); experiment: LAP1 binders from COS7 cell lysate, primary screen, small-molecule microarray, 635/667 nm fluorescence (AID 1116); conditions: COS7-hLAP1 lysate binding, 635 nm fluorescence, higher = more signal
# [10] = target: Alpha-bungarotoxin (Bungarus multicinctus) (UniProt P60615); experiment: alpha-bungarotoxin binders on microarray, profiling panel, artefact control for SMM control protein annotation, biochemical, small-molecule microarray, Alexa647 label, 635/667 nm fluorescence (AID 1117); conditions: alpha-BTX-A647 binding fluorescence, higher = more signal
# Albumin (Bos taurus) = Albumin (Bos taurus) (UniProt P02769); experiment: bovine serum albumin binders on microarray, profiling panel, artefact control for SMM control protein annotation, biochemical, small-molecule microarray, Alexa647 label, 635/667 nm fluorescence (AID 1118); conditions: BSA-A647 binding, fluorescence 635 nm, higher = more signal;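 note: score merges 667 nm emission intensity and signal-to-noise per printed compound spot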
# [11] = small-molecule microarray binders of probe aXIP, primary screen, biochemical, NeuroSMM set, 635/667 nm fluorescence (AID 1119); conditions: higher = more signal, called active from +8 up or from −8 down;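 note: probe is the protein aXip251-270 applied at 1 µg/mL to compound-printed slides; binding of probe to printed compounds measured as 667 nm fluorescence plus signal to noise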
# [12] = small-molecule binders of probe aNOTCH3, primary screen, biochemical, small-molecule microarray, 635/667 nm fluorescence (AID 1120); conditions: higher = more signal;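 note: probe is a biotin-tagged antibody raised against NOTCH3 rather than NOTCH3 protein; score merges spot fluorescence near 667 nm with spot signal to noise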
# [13] = small-molecule binders of probe aNOTCH2, primary screen, biochemical, small-molecule microarray, 635/667 nm fluorescence (AID 1121); conditions: higher = more signal;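 note: score merges feature fluorescence read at 667 nm with its signal to noise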
# [14] = target: Carbonic anhydrase 2 (Homo sapiens) (UniProt P00918); experiment: CAII small-molecule binders, profiling panel, biochemical, small-molecule microarray, Alexa647-labelled CAII (AID 1122); conditions: CAII-A647 binding fluorescence, higher = more signal
# [15] = COS7 lysate on small-molecule microarray, probe aHis, 635 nm (AID 1123); conditions: COS7 cell lysate, fluorescence, higher = more signal;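 note: z-score combines 667nm fluorescence intensity with signal-to-noise per printed compound spot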
# [16] = compound binding in COS7 lysate, probe aLAP1, primary screen, cell lysate, small-molecule microarray (AID 1124); conditions: probe aLAP1, fluorescence, higher = more signal;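 note: lysate comes from COS7 cells expressing LAP1 and is applied at 0.3 µg/mL; score merges spot fluorescence near 667 nm with signal-to-noise over triplicate slides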
# Sam68 (KHDRBS1) = experiment: Sam68 small-molecule binders, primary screen, biochemical, small-molecule microarray, 635 nm fluorescence (AID 1125); conditions: small-molecule microarray binding, higher = more signal;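 note: score merges 667 nm channel intensity with signal to noise over triplicate slides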
# [17] = tested on: Chordin-like protein 2 (CHRDL2); experiment: CHRDL2 small-molecule binders, primary screen, biochemical, small-molecule microarray, 635 nm fluorescence (AID 1126); conditions: small-molecule microarray binding, fluorescence 635 nm; higher = more signal;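 note: printed compound slides probed with Chrdl2 protein at 4 µg/mL for 1 h at 4 C; score merges 667 nm emission intensity with signal to noise over three replicate slides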
# [18] = target: Concanavalin-A (Canavalia ensiformis) (UniProt P02866); experiment: ConA small-molecule binders, primary screen, artefact control for SMM control protein annotation, biochemical, small-molecule microarray, Alexa647 label, 635 nm (AID 1127); conditions: ConA-A647 binding fluorescence, higher = more signal;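 note: z combines 667 nm emission intensity with signal-to-noise across three replicate slides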
# Chain of Concanavalin-A (Canavalia ensiformis) (P02866 whole entry, looked up): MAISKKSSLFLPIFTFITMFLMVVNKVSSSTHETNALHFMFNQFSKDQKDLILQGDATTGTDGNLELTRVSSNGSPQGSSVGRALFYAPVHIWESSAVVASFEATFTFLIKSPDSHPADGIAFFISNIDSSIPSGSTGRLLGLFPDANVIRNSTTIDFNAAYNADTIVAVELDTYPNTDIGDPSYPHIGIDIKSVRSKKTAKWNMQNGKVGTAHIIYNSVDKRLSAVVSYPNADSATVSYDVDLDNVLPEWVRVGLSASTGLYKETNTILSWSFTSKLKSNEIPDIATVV
# Chain of Alpha-bungarotoxin (Bungarus multicinctus) (P60615 whole entry, looked up): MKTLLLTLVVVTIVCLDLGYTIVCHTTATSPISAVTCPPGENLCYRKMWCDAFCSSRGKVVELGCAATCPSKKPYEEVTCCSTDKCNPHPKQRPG
# Chain of Torsin-1A-interacting protein 1 (Homo sapiens) (Q5JTV8 whole entry, looked up): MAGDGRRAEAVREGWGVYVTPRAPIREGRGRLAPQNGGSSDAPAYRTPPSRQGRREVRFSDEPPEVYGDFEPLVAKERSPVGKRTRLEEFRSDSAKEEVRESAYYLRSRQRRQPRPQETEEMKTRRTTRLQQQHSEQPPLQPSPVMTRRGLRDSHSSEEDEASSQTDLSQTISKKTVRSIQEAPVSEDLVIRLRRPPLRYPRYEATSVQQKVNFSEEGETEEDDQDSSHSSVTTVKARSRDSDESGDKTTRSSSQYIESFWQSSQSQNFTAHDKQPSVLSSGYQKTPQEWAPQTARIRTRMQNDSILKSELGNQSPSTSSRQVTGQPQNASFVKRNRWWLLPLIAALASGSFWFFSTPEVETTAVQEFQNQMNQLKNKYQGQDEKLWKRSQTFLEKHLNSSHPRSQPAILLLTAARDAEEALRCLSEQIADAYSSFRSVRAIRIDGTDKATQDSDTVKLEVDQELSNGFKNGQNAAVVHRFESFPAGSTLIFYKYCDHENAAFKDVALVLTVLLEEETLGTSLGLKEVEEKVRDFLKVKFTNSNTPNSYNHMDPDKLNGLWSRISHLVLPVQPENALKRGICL
# Chain of Left-right determination factor 2 (Homo sapiens) (O00292 whole entry, looked up): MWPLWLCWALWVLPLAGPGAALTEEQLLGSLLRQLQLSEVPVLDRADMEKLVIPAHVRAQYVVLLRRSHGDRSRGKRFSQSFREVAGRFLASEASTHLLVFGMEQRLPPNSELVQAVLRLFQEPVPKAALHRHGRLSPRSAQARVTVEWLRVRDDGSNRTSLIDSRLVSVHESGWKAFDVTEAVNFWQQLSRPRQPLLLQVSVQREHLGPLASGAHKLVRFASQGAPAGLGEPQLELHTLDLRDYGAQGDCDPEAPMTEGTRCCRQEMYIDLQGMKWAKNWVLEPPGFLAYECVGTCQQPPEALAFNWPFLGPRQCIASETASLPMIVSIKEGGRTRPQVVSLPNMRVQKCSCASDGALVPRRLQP
# Chain of Albumin (Bos taurus) (P02769 whole entry, looked up): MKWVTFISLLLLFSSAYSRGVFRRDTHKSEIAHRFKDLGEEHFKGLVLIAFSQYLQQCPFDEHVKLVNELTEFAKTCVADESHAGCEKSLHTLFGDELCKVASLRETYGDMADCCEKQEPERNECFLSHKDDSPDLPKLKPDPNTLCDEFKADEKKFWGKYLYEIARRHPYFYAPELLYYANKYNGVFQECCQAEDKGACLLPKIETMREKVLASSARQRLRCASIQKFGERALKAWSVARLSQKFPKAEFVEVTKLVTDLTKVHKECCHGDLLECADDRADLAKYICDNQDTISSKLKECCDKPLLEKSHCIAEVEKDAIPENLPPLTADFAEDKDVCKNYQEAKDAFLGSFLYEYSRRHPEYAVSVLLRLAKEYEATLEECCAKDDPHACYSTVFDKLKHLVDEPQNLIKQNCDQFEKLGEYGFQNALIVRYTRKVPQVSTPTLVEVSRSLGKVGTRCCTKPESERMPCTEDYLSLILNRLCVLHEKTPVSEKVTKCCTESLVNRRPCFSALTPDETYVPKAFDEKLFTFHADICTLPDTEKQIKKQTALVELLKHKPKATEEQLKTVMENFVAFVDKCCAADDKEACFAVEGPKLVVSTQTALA
SMILES,composite z-score [1],z-score [2],composite z-score [3],composite z-score [4],composite z-score [5],composite z-score [6],composite z-score [7],composite z-score [8],composite z-score [9],composite z-score [10],composite z-score (Albumin (Bos taurus)),composite Z-score [11],composite z-score [12],composite z-score [13],composite z-score [14],composite z-score [15],composite z-score [16],composite z-score (Sam68 (KHDRBS1)),composite z-score [17],composite z-score [18]
CO[C@H]1O[C@H](CO)[C@@H](OC(=O)Nc2ccc(C#N)cc2)[C@H](OC(=O)c2cc3ccccc3[nH]2)[C@H]1OC(=O)c1cc2ccccc2[nH]1,1.33,-2.2,0.339,2.07,0.299,-0.206,-0.0769,0.569,2.09,2.63,0.904,1.79 (inactive),0.078,-0.0211,0.627,2.41,1.5,1.31,0.451,1.13
O=C1CCCC=C1C(O)CCOCc1ccccc1 (stereo not given),-0.649,0.939,0.408,-0.314,-0.605,-0.0735,-0.209,-0.0236,0.266,0.129,-0.492,-0.32 (inactive),-0.0072,-0.108,-0.0262,-0.202,-0.195,-0.887,0.309,-0.299
CN(C)CCCNC(=O)[C@@H]1c2ccccc2C(=O)N(Cc2cc(F)cc(C(F)(F)F)c2)[C@H]1c1ccc(CO)cc1,0.7,-0.734,0.643,0.509,0.0028,-0.103,-0.0904,1.39,0.886,-0.0234,0.277,0.451 (inactive),-0.0976,-0.114,0.783,0.969,0.578,0.946,1.08,0.21
C[C@@H](c1ccccc1)N1C(=O)[C@H]2[C@H]3[C@H](O)C=CC(=O)[C@@H]3CC[C@H]2C1=O,-0.116,-1.73,0.657,0.0321,-0.442,-0.192,-0.34,-0.374,0.203,0.0013,0.0343,-0.325 (inactive),-0.0932,-0.132,0.572,-0.263,0.146,0.456,0.778,0.518
CCOC(=O)C[C@H]1[C@H](OC(=O)c2cc3ccccc3oc2=O)[C@@H](NC(=O)c2ccc3ccccc3n2)c2cc(OCCCO)ccc2N1C(=O)c1ccccc1,0.15,-1.4,0.473,0.218,0.179,0.0374,-0.138,0.108,1.12,0.593,0.328,0.946 (inactive),0.154,-0.0424,0.639,0.476,0.668,0.604,0.789,0.728
COC(=O)CC=C[C@@H](C)[C@H](OC)c1ccccc1Br,-0.0017,0.14,0.406,-0.0557,-0.346,-0.116,-0.279,-0.482,0.188,-0.152,-0.335,0.0948 (inactive),0.0985,-0.0684,-0.0896,-0.453,0.1,-0.0689,0.508,-0.24
CCCNC(=O)OC[C@H]1O[C@H](CCON=C2[C@H]3CCn4c(=O)n(-c5ccccc5)c(=O)n4[C@H]3[C@H](O)[C@@H]3O[C@H]23)C=C[C@@H]1Oc1ccc(OC)cc1,0.252,-4.4,0.292,-1.01,-0.661,-0.0944,0.0062,-0.124,-0.0551,0.134,0.704,2.63 (inactive),-0.0377,-0.0444,0.167,0.73,0.587,0.522,0.318,0.216
CCN1C(=O)[C@H]2[C@H]3[C@H](O)[C@H](O)CC(=NOCc4ccccc4)[C@@H]3CC[C@H]2C1=O,0.515,-0.0462,0.609,0.36,-0.467,-0.0819,-0.349,-0.551,0.138,0.29,-0.0633,1.92 (inactive),0.302,-0.186,0.0453,0.37,1.74,0.598,0.589,0.7
O=C1[C@H]2[C@H]3[C@H](O)[C@H](O)CC(=NOC[C@@H](O)COCc4ccco4)[C@@H]3CC[C@H]2C(=O)N1c1ccc(F)cc1F,0.427,0.199,0.74,-0.616,-1.01,-0.0792,-0.13,-0.236,0.515,-0.255,-0.126,-0.397 (inactive),-0.205,-0.14,-0.438,-1.08,0.0425,0.235,1.38,-0.359
C[C@@H](c1ccccc1)N1C(=O)[C@H]2[C@H]3[C@H](O)[C@H](O)CC(=NNC(=O)OCc4ccccc4)[C@H]3CC[C@H]2C1=O,-0.269,-2.23,0.495,0.12,-0.726,-0.0735,0.0815,-0.0567,0.464,0.284,0.3,0.281 (inactive),-0.046,-0.0978,-0.112,0.947,0.221,-0.495,0.13,0.0811
CC=CC1=C(CO)[C@H](O)[C@H]2O[C@H]2[C@H]1O,0.598,-0.956,0.827,-0.381,-1.02,-0.0758,-0.304,-0.309,-0.134,-0.0092,-0.15,0.0448 (inactive),-0.113,-0.146,-0.173,-0.188,-0.182,0.278,1.09,0.291
CC(C)CON=C1C[C@@H](O)[C@@H](O)[C@@H]2[C@@H]3C(=O)N([C@@H](C)c4ccccc4)C(=O)[C@@H]3CC[C@H]12,1.36,0.775,0.756,0.336,-0.351,-0.124,-0.0011,-0.0308,0.619,0.922,0.663,0.0312 (inactive),0.0297,-0.0959,0.378,0.754,-0.0211,1.29,0.315,1.07
